Hits are enriched below; roughly 7.5% of the tested compounds scored in any of these assays.
Giardia FBPA inh: qHTS Assay for Inhibitors of Fructose-1,6-bisphosphate Aldolase from Giardia Lamblia; actives 0.71% (n = 290,000); A8B2U2; AID 2451, 2010; Potency, µM (top dose mostly 59.6 µM), for inactives: top-dose activity, negative = inhibition, hits mostly inhibitors; purified Giardia FBPA; also: potency is read from the fitted curve at half-maximal effect; nearly all actives have a fitted effect of over 55% in size
Target sequence (A8B2U2 whole entry, looked up): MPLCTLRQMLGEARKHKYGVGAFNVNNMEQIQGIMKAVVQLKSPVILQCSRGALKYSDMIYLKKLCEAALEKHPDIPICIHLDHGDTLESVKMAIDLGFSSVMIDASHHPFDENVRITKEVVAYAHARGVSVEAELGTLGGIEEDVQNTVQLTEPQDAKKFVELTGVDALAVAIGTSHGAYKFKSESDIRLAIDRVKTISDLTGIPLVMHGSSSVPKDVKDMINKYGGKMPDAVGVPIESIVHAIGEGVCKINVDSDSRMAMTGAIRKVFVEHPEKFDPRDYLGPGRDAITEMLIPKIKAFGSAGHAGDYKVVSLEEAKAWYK
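40 nM FBPA preincubated 10 min at RT with compound (up to 57.5 uM final), then substrate plus GAPDH/TPI/NAD/arsenate coupling and diaphorase/resazurin added. Fluorescence read after 20 min at RT, 525/598 nm.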
FMDV antiviral: High Throughput Screening for Foot and Mouth Disease Virus Antivirals; FMDV antiviral cell-based qHTS; Potency, µM (top dose mostly 57.9 µM), for the others: top-dose activity change, negative = inhibition, usual class: inhibitors; actives 1.2% (n = 410,000); calls by dose curve; tested in HEK293T cells; also: read-out not given here; potency is read from the fitted curve at half-maximal effect; nearly all actives have a fitted effect of over 45% in size
HCV inh: qHTS Assay for Inhibitors of Hepatitis C Virus (HCV); Potency, µM (titrated, usually from 41.8 µM), without a hit: at the highest dose activity change, negative = inhibition, actives largely listed as inhibitors; actives 3.4% (n = 340,000); Huh7.5.1 HCVcc-Cre infection, luciferase reporter, 44 h; AID 651820, 2012; also: potency is read from the fitted curve at half-maximal effect
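Cells seeded at 1,000/well and cultured 4 h, then compounds added followed by HCVcc-Cre virus (~0.5 moi). After 44 h further culture, luciferase substrate was added, plates held 15 min at room temperature, and luminescence read for 15 sec.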
HCMV inh: qHTS Assay for inhibitors of the human cytomegalovirus (HCMV). actives 4.5% (n = 410,000). HFF cells, HCMV-luciferase reporter, 72 h; active compounds read low. AID 1259415, 2018. activity change, negative = inhibition, % at 57.5 µM; in the data active = activity change below about -60%; inconclusive = no clear call, values can overlap the other calls; inactive = above about -39%
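Screen run at 2 compound doses on HFFs infected with reporter HCMV, MOI 1 PFU/cell. Luciferase activity from cell lysates at 72 h post infection gave inhibition relative to buffer-only and Salinomycin wells.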
Vaccinia Venus: qHTS for Stage-Specific Inhibitors of Vaccinia Orthopoxvirus: Venus Reporter Primary qHTS | Vaccinia virus Venus reporter expression, fluorescence | actives 0.46% (n = 330,000) | Potency, µM (series often up to 36.5 µM), for the others: at the top dose activity change, negative = inhibition, hits mostly inhibitors | AID 720580, 2013; calls by dose curve; tested in A549 cells; also: potency is read from the fitted curve at half-maximal effect; nearly all actives have a fitted effect of over 30% in size
Vaccinia mCherry: qHTS for Stage-Specific Inhibitors of Vaccinia Orthopoxvirus: mCherry Reporter Primary qHTS; AID 720579, 2013; Potency, µM (highest dose often 36.5 µM), for inactives: at the top dose activity change, negative = inhibition, hits mostly inhibitors; actives 0.63% (n = 310,000); Vaccinia virus mCherry reporter infection, fluorescence; calls by dose curve; tested in A549 cells; also: potency is read from the fitted curve at half-maximal effect; nearly all actives have a fitted effect of over 35% in size
Numbers without * were called inactive; i = inactive; u = inconclusive; x = no result shown; + = active, no number; ! = not active in a repeat; [ ] = dose if it differs, or a comment. Unless noted, calls follow the shape of the dose curve; as a rule, active = well fitted curve in the direction sought with a large enough effect; inconclusive = small, poorly fitted or top-dose-only effect, or another doubt; inactive = no such curve, though single readings can be large; an effect the other way counts as inactive or inconclusive. % is scaled to controls: 0 for no effect and ±100 for the full control effect.

SMILES	Giardia FBPA inh	FMDV antiviral	HCV inh	HCMV inh	Vaccinia Venus	Vaccinia mCherry
CC(C)(C)c1ccc(-c2nnc(SCC(=O)Nc3sc4c(c3C#N)CCCC4)o2)cc1	0%	5%	-16%	-102*	-1%	i
CCn1c(=NC(=O)c2cccc(N3C(=O)CCC3=O)c2)sc2c(C)ccc(OC)c21	-7%	2%	-10%	-15	-11%	3%
CCOc1cc(-c2ccc(OC(=O)c3ccc(C)cc3)c(OC)c2)cc(=O)c2c(C)oc(C)c12	x	25µM*	x	106	7%	-5%
COc1ccc(C(=O)Nc2ccccc2C(=O)N/N=C/c2cccc3ccccc23)cc1	-1%	0.32µM*	-15%	30	x	x
C/C=C1\COC(C(=O)NCCOCCO)(C(F)(F)F)C=C1C=C1CCCCC1 (centres undefined)	0%	x	x	x	x	x
COc1cc(C(=O)NNC(=O)c2ccccc2OCc2c(C)noc2C)cc(OC)c1OC	x	-21%	u	46	x	x
Cc1ccccc1NC(=O)Cn1c(=O)n(Cc2ccc3c(c2)OCO3)c(=O)c2ccccc21	x	-15%	x	-61*	-3%	-14%
COCCNc1ncnc2ccc(-c3ccoc3)cc12	-22%	-10%	x	x	x	x
N#Cc1c(NC(=O)CSc2nc(N)cc(=O)[nH]2)sc2c1CCCCCC2	-3%	x	u	u	-21%	-23%
COCCCNC(=O)c1sc2nc(C)c(C(=O)Nc3ccc(Cl)cc3)c(-c3ccc(Br)cc3)c2c1N	x	-16%	x	-76*	-13%	-22%
CCOC(=O)N/N=C1/C[C@@H](O)[C@@H](O)[C@@H]2[C@@H]3C(=O)N(CC)C(=O)[C@H]3CC[C@@H]12	7%[12.9 µM]	x	x	x	x	x
COc1cccc(NC(=O)N2CCN(S(C)(=O)=O)CC2)c1	7%	8%	4%	-24	3%	0%
Cc1cc(C(=O)OCC(=O)Nc2cc(S(=O)(=O)N(C)C)ccc2C)c2ccccc2n1	3%	16µM*	20%	-21	1%	0%
Cc1cc(C)c2c(c1)/C(=N\N=c1\sc3ccccc3n1C)C(=O)N2	-3%	-25%	11%	u	3%	u
CCn1c(SCC(=O)N2CCCc3ccccc32)nnc1-c1c[nH]c2ccccc12	0%	u	u	-26	-26%	x
O=c1cc(N2CCCC2)c2ccccc2o1	1%	-7%	11µM*	-1	-13%	i
CCn1c(=O)n(CC)c2cc(NS(=O)(=O)c3ccccc3)ccc21	-1%	-2%	8%	165	x	x
Cc1ccccc1C(=O)c1c[nH]c(C(=O)N2CCN(c3ccccc3F)CC2)c1	-5%	u	u	-38	188%	359%
CCC(=O)Nc1cc(ON=C(C)C)cc([N+](=O)[O-])c1	-9%	-24%	u	6	-14%	-21%
COC(=O)C1=C(C)NC(=S)NC1c1ccc(OCC(=O)N2CCCCC2)c(OC)c1 (centres undefined)	x	-6%	16%	-63*	-5%	-9%
CCn1c(CN2c3ccccc3Sc3ccccc32)n[nH]c1=S	-12%	-21%	4%	-62*	3%	-14%
CCN1C(=O)CC(CC(=O)N2CCC(c3nc4ccc(F)cc4[nH]3)CC2)(c2ccccc2C)C1=O (centres undefined)	x	-11%	x	x	-5%	-29%
COC(=O)[C@@H]1C[C@]2(OC(=O)c3ccccc3)C=CC(=O)C[C@@H]2N1C(=O)OCc1ccccc1	-5%	22µM*	u	-98*	-11%	i
CCN(C(=O)c1cc2c(=O)oc3ccc(C)cc3c2s1)c1ccccc1C	x	u	x	13	-3%	-2%
Cc1ccc(Cl)cc1NC1=C/C(=N\S(=O)(=O)c2cccs2)c2ccccc2C1=O	0.28µM*	14µM*	10µM*	-99*	u	25µM*
CC(=O)c1c(N2CCCC2)[nH]c(-c2ccccc2)nc1=S	22%	-13%	22µM*	-23	-18%	-23%
O=C(NCc1cc2ccccc2[nH]1)C1CCC(=O)N(CC2CCCCC2)C1 (centres undefined)	x	13%	x	8	-20%	-23%
CCn1c(C)c(C)c2cc(C(=O)NCCCN3CCCCC3C)ccc21 (centres undefined)	x	-6%	-25%	+!	-17%	-21%
